The record followed here is PubChem BioAssay (Tox21).

The nature of experiment [1]: qHTS assay to identify small molecule antagonists of the glucocorticoid receptor (GR) signaling pathway - cell viability counter screen (AID 720693). Further: nearly all actives have a fitted effect of over 55% in size.
Experiment [2] is described as follows: qHTS assay for identifying genotoxic compounds that show differential cytotoxicity against isogenic chicken DT40 cell lines with known DNA damage response pathways - wild type cell line (AID 743012). Further: nearly all actives have a fitted effect of over 60% in size. Further: potency means the concentration at half of the fitted maximal effect. The method in brief:
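Viability of DNA repair-proficient chicken DT40 cells was assessed by CellTiter-Glo luminescence following 40 h compound exposure at 37 C/5% CO2.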
Background: In qHTS, concentration-response curves come from the screen itself.

Experiment [3] can be described thus: qHTS assay for identifying genotoxic compounds that show differential cytotoxicity against isogenic chicken DT40 cell lines with known DNA damage response pathways - Rev3 mutant cell line (AID 743014). Further: nearly all actives have a fitted effect of over 55% in size. Further: potency means the concentration at half of the fitted maximal effect.
Experiment [4] is described as follows: qHTS assay for identifying genotoxic compounds that show differential cytotoxicity against isogenic chicken DT40 cell lines with known DNA damage response pathways - Rad54/Ku70 mutant cell line (AID 743015). Further: nearly all actives have a fitted effect of over 60% in size. Further: potency means the concentration at half of the fitted maximal effect.
A short description of experiment [5]: qHTS assay to identify small molecule antagonists of the androgen receptor (AR) signaling pathway using the MDA cell line - cell viability counter screen (AID 743041; further: nearly all actives have a fitted effect of over 45% in size; further: potency means the concentration at half of the fitted maximal effect). The method in brief: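 Compound exposure lasted 16 h at 37C in MDA-kb2 AR-luc cells stimulated with R1881. Protease-based CellTiter-Fluor reagent was applied for the final 30 min and fluorescence measured.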

Experiment [6] is described as follows: qHTS assay to identify small molecule antagonists of the estrogen receptor alpha (ER-alpha) signaling pathway - cell viability counter screen (AID 743074; calls by dose curve; further: nearly all actives have a fitted effect of over 45% in size; further: potency means the concentration at half of the fitted maximal effect).
Experiment [7] has as its target Estrogen receptor (Homo sapiens) (UniProt P03372). Kind of experiment: qHTS assay to identify small molecule agonists of the estrogen receptor alpha (ER-alpha) signaling pathway (AID 743075; calls by dose curve).
Experiment [8] can be described thus: qHTS assay to identify small molecule antagonists of the estrogen receptor alpha (ER-alpha) signaling pathway using the BG1 cell line (AID 743080; calls by dose curve;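 further: BG1 cells stimulated with 17beta-estradiol alongside compound; nearly all actives have a fitted effect of over 25% in size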; further: potency means the concentration at half of the fitted maximal effect). The method in brief: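 Luminescence from a 4×ERE-luciferase reporter in BG1-Luc-4E2 cells served as read-out. Cells, pre-cultured 5 days in stripped-serum phenol-red-free medium, were exposed to compound with 17beta-estradiol co-stimulation for 21.5 h at 37 C.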

Experiment [9] is described as follows: qHTS assay to identify small molecule antagonists of the estrogen receptor alpha (ER-alpha) signaling pathway using the BG1 cell line - cell viability counter screen (AID 743081).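 Further: compound given together with 17beta-estradiol as the ER stimulus; nearly all actives have a fitted effect of over 45% in size.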
The target in a further experiment is Aromatase (Homo sapiens) (UniProt P11511). Kind of experiment: qHTS assay to identify aromatase inhibitors (AID 743083). Further: nearly all actives have a fitted effect of over 55% in size. Further: potency means the concentration at half of the fitted maximal effect.
Sequence of Aromatase (Homo sapiens) (P11511 whole entry, looked up): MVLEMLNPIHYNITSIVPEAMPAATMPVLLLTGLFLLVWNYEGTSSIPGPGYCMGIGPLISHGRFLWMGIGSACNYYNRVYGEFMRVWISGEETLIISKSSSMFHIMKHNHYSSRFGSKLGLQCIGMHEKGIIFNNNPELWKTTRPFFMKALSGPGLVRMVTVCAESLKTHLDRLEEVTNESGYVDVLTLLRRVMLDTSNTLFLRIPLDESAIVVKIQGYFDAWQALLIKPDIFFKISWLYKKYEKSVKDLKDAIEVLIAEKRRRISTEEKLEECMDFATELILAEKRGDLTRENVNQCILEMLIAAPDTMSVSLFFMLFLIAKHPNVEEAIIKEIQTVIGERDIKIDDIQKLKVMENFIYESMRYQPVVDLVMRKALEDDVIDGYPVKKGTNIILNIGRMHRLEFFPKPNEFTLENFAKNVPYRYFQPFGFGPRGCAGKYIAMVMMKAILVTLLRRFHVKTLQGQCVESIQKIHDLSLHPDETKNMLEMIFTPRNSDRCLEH
Experiment [10] in a line: qHTS assay to identify small molecule antagonists of the androgen receptor (AR) signaling pathway - cell viability counter screen (AID 743033; further: nearly all actives have a fitted effect of over 45% in size).
The test system of experiment [11] is thyroid hormone receptor (rat, GH3 cells). In words: qHTS assay to identify small molecule agonists of the thyroid receptor (TR) signaling pathway (AID 743066; calls by dose curve).
Experiment [12] has as its target Estrogen receptor (Homo sapiens) (UniProt P03372). In words: qHTS assay to identify small molecule antagonists of the estrogen receptor alpha (ER-alpha) signaling pathway (AID 743069; active means well fitted curve in the direction sought with a large enough effect in the signal ratio in the repeat runs, not every such curve was filed as active; the % refers to the signal ratio). The method in brief: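 In this cell-based reporter format, GripTite HEK293 cells harbouring ER-alpha-UAS-bla were grown overnight with 2% charcoal-stripped FBS, dosed with DMSO-dissolved compounds, then challenged with 17beta-estradiol. After 18 hr at 37C, beta-lactamase activity was detected by FRET fluorescence.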

For experiment [13] the target is unchanged. Kind of experiment: qHTS assay to identify small molecule agonists of the estrogen receptor alpha (ER-alpha) signaling pathway using the BG1 cell line (AID 743079). Further: nearly all actives have a fitted effect of over 20% in size. To be noted: BG1Luc4E2 cells, ERE-luciferase agonist, 22 h; activation: at 70.3 µM (top of the series).
In experiment [14] the target is Androgen receptor (Homo sapiens) (UniProt P10275). In words: qHTS assay to identify small molecule antagonists of the androgen receptor (AR) signaling pathway (AID 743035; active means well fitted inhibition curve with a large enough effect in the signal ratio in the repeat runs, not every such curve was filed as active; the % refers to the signal ratio). Summed up: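 Reporter HEK293 cells were exposed to compounds and R1881 overnight (16 h, 37C); beta-lactamase activity was then quantified by FRET fluorescence.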
Sequence of Androgen receptor (Homo sapiens) (P10275 whole entry, looked up): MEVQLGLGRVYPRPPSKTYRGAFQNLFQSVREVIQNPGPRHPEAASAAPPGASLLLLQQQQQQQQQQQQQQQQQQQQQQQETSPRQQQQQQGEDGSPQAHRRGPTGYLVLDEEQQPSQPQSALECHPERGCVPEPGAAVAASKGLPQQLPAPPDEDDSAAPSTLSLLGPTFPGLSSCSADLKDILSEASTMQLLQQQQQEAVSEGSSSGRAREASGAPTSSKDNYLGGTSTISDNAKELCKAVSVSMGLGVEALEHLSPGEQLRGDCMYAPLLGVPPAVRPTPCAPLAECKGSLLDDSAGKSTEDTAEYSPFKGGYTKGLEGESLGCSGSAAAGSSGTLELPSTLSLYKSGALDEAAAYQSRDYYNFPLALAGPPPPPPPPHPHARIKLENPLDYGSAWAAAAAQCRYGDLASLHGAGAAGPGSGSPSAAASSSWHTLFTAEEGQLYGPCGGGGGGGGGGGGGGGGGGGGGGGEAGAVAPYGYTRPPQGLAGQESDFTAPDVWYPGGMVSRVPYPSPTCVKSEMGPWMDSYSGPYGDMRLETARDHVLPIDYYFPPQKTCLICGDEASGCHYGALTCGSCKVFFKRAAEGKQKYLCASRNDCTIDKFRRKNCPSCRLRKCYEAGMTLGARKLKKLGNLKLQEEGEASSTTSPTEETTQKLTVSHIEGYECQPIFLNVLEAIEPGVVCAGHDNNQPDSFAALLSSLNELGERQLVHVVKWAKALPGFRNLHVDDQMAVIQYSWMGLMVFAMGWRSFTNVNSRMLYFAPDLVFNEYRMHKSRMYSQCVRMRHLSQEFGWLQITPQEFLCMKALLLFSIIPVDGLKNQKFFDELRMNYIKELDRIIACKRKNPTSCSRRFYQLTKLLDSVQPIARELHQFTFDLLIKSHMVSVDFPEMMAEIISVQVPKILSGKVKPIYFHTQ
For experiment [15] the target is unchanged. Kind of experiment: qHTS assay to identify small molecule agonists of the androgen receptor (AR) signaling pathway (AID 743036; active means well fitted activation curve with a large enough effect in the signal ratio in the repeat runs, with a control signal flat, not every such curve was filed as active; the % refers to the signal ratio). Summed up:
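In this Tox21 qHTS, 2,000 HEK293 AR-bla cells per well were incubated with compounds for 16 h at 37C and 5% CO2. Fluorescence intensity was recorded 2 h after adding LiveBLAzer B/G FRET substrate at room temperature.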

For experiment [16] the target is unchanged. In words: qHTS assay to identify small molecule agonists of the androgen receptor (AR) signaling pathway using the MDA cell line (AID 743040; further: nearly all actives have a fitted effect of over 20% in size). Summed up:
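Testing was done with the MDA-kb2 AR-luc line, a human breast carcinoma stably transfected with MMTV-luciferase containing AR and GR response elements. Cells were exposed 16 h at 37C before ONE-Glo luminescence detection.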

For experiment [17] the target is unchanged. Kind of experiment: qHTS assay to identify small molecule antagonists of the androgen receptor (AR) signaling pathway using the MDA cell line (AID 743042; further: nearly all actives have a fitted effect of over 55% in size). The method in brief: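 MDA-kb2 breast carcinoma cells carrying MMTV-luciferase (AR/GR responsive) were co-treated with compounds and the agonist R1881 for 16 h at 37C. Inhibition read as ONE-Glo luminescence; CellTiter-Fluor fluorescence measured in parallel for cytotoxicity.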

Experiment [18] in a line: qHTS assay to identify small molecule antagonists of the thyroid receptor (TR) signaling pathway - cell viability counter screen (AID 743064). Further: nearly all actives have a fitted effect of over 50% in size. Summed up: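 Counter screen for cytotoxicity: compound plus T3 (1 nM final) on GH3.TRE-Luc cells, 23.5 h at 37 °C, then fluorescence viability readout with CellTiter-Fluor.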
A short description of experiment [19]: qHTS assay to identify small molecule antagonists of the thyroid receptor (TR) signaling pathway (AID 743065). Further: nearly all actives have a fitted effect of over 55% in size. Further: potency means the concentration at half of the fitted maximal effect. The method in brief:
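GH3.TRE-Luc rat pituitary cells (two TREs driving luciferase) were dosed with compound, then stimulated with 1 nM T3 (final) for 23.5 h at 37 C. ONE-Glo luminescence was the read-out, with CellTiter-Fluor fluorescence as the cytotoxicity counter-screen.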

Several values for one entry are separate records, joined by “and”; a condition that tells them apart may be missing. Identical values can stand only once. Inconclusive results are not listed. Some structures have more than one record in an assay (separate samples or runs), and their calls can disagree. Activity calls are given as the source filed them. Unless noted, the call rests on the fitted dose curve; in most records, active means well fitted curve in the direction sought with a large enough effect in the repeat runs; inconclusive means weak or mixed curves; inactive means no such curve, though single readings can be large; an effect the other way counts as inactive or inconclusive.

Sequence of Estrogen receptor (Homo sapiens) (P03372 whole entry, looked up): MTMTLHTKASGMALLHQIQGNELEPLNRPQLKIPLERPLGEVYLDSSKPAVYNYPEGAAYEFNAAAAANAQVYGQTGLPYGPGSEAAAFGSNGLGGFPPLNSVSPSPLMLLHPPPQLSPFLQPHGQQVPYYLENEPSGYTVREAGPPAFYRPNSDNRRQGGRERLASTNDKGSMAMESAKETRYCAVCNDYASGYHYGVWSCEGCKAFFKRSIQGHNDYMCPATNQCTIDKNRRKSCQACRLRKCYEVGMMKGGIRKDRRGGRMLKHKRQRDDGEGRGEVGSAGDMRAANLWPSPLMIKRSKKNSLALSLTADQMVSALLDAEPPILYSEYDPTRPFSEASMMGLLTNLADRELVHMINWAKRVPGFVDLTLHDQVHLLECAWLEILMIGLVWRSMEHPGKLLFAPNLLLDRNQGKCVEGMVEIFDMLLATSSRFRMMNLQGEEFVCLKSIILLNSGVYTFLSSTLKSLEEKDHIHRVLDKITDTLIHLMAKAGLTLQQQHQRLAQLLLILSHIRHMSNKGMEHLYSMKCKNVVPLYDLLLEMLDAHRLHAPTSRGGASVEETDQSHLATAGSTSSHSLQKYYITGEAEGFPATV

Take `NC(=O)Cn1c(=O)cc(CCN2CCN(c3nccc4sccc34)CC2)c2ccc(F)cc21`: the Potency result in experiment [1], in experiment [5], in experiment [6], in experiment [7], in experiment [8] and in experiment [9] was “inactive” each time. Further, the Potency result in the experiment with Aromatase (Homo sapiens) is “inactive”. Moreover, the Potency is 27.3 µM (active) in experiment [2], 27.3 µM (active) in experiment [3] and 24.3 µM (active) in experiment [4].

With `CCCCCCCCCOC(C)=O`, the Potency entry in experiment [1], in experiment [2], in [3], in experiment [10], in experiment [5] and in experiment [12] was “inactive” each time. Also, the Potency result (in experiment [6]; in experiment [7]; in [13]; in experiment [8]; in [9]; with Aromatase (Homo sapiens)) was “inactive” each time. The result in experiment [11] was inactive.

For the molecule `O=C(CCCCCCCCC#CI)Oc1ccccc1`, the Potency result in [1], in experiment [2], in experiment [3], in experiment [10], in experiment [14] and in experiment [15] was “inactive” in each case. Also, the Potency result (in [16]; in experiment [5]; in experiment [17]; in [18]; in [9]; with Aromatase (Homo sapiens)) was “inactive” each time. The Potency in [19] was 13.3 µM (active). Further, the result in [11] was inactive.

Take `CCn1nc(C)c2c1C(=O)NCC(c1ccc(O)cc1)=N2`: the Potency entry in experiment [1], in experiment [10], in [5], in experiment [18], in [19] and in [6] was “inactive” throughout. The Potency entry (in experiment [7]; in [13]; in experiment [8]; in experiment [9]; in the experiment with Aromatase (Homo sapiens)) was “inactive” throughout. For the same molecule, the figures for the Potency in [2] and in [3] were 61.1 µM (active) and 34.4 µM (active), respectively. Moreover, the result in [11] was inactive.

`C=CC(=O)NCOCC(C)C`: the Potency result in experiment [1], in [2], in experiment [4], in experiment [10], in experiment [5] and in experiment [18] was “inactive” each time. Besides, the Potency result (in [6]; in [9]; in the experiment with Aromatase (Homo sapiens)) was “inactive” each time.

For the molecule `Cc1cc(O)c(C(C)C)cc1Cl`, the Potency entry in [1], in experiment [2], in [10], in experiment [5], in [18] and in experiment [12] was “inactive” in each case. Also, the Potency entry (in [7]; in experiment [13]; in experiment [8]; in experiment [9]; in the experiment with Aromatase (Homo sapiens)) was “inactive” in each case. Also, the Potency result in experiment [4] was “inactive and 48.6 µM (active)”; in [6] it was “inactive and 49 µM (active)”. The molecule was classed as inactive in experiment [11].

As to `CCc1c2c(nc3ccc(OC(=O)N4CCC(N5CCCCC5)CC4)cc13)-c1cc3c(c(=O)n1C2)COC(=O)[C@]3(O)CC`, the Potency entry (in [1]; in experiment [5]; in experiment [7]; in experiment [9]; with Aromatase (Homo sapiens)) was “inactive” throughout. The Potency in experiment [2] is 5.96 µM (active); in [3] it was 5.96 µM (active); in experiment [4], 4.22 µM (active); in [19] it was 23.7 µM (active); in experiment [8], 11.9 µM (active). In addition, the molecule was called inactive in experiment [11].

`O=C(N[C@@H](c1ccccc1)[C@@H]1CCCCN1)c1cccc(C(F)(F)F)c1Cl`: the Potency result in experiment [1], in experiment [6] and in experiment [7] was “inactive” each time. For the same molecule, the Potency in [2] was 12.2 µM (active); in [3] it was 13.7 µM (active); in [4], 15.4 µM (active); in experiment [5] it was 24.3 µM (active); in the experiment with Aromatase (Homo sapiens), 38.6 µM (active).

With `OC(CCCN1CCCCC1)(c1ccccc1)c1ccccc1`, the Potency entry in [1], in [10], in experiment [14], in [15], in experiment [16] and in [5] was “inactive” in each case. The Potency entry (in experiment [17]; in experiment [12]; in experiment [7]; in experiment [13]; in [8]; with Aromatase (Homo sapiens)) was “inactive” each time. Besides, the Potency in experiment [2] is 13.3 µM (active); in [4], 29.8 µM (active). Besides, in experiment [11], the molecule was classed as inactive.

As to `CC(C)CCCCCOC(=O)CCCCC(=O)OCCCCCC(C)C`, the Potency entry in [1], in [10], in experiment [18], in experiment [19], in [6] and in experiment [9] was “inactive” each time. For the same molecule, the Potency entry in the experiment with Aromatase (Homo sapiens) is “inactive”. Moreover, the Potency in experiment [2] and in [4] was 61.1 µM (active) throughout. Besides, the call in experiment [11] was inactive.

As for `O=[N+]([O-])c1cccc(S(=O)(=O)NCCNS(=O)(=O)c2cccc([N+](=O)[O-])c2)c1`, the Potency result in [1], in experiment [2], in experiment [4], in experiment [10], in experiment [16] and in experiment [17] was “inactive” each time. The Potency entry in experiment [19], in experiment [12], in experiment [6], in experiment [7], in experiment [13] and in experiment [8] was “inactive” each time. Further, the Potency result (in experiment [9]; with Aromatase (Homo sapiens)) was “inactive” in each case. Further, the molecule was classed as inactive in experiment [11].
